The text below walks through data of ChEMBL document CHEMBL4513156, “CO-ADD screening of NCPRI (Romania) compounds”.

Each structure is given as a SMILES string. Entries with a potency or affinity are not part of this list.

The test system of this experiment is Staphylococcus aureus. Conditions: Concentration 32 ug.mL-1; ASSAY_TEST Inhibition of Bacterial Growth; detection method Absorption (OD600); MEDIA CAMHB; plate type 384well; NBS; CORNING #3640; time 18 hr.
In the case of `O=C(NNC(=O)c1cccc([N+](=O)[O-])c1C(=O)O)c1ccncc1`, the Inhibition (as a rule, the drop in the measured response relative to a control, in per cent) is 23.26%.

Consider `O=C(NNC(=O)c1ccc([N+](=O)[O-])cc1C(=O)O)c1ccncc1`, for which the Inhibition was 30.83%.

As for `O=C(N/N=C/COc1cccc(Cl)c1)c1ccncc1`, the Inhibition is 8.36%.

Turning to `O=C1C[C@H]2[C@H](/C=N/NC(=O)c3ccncc3)[C@H](C[C@@H]2Cl)O1`, the Inhibition was determined as 34.06%.

Take `O=C(N/N=C/C[C@@H]1[C@@H](/C=N/NC(=O)c2ccncc2)[C@H](O)C[C@@H]1O)c1ccncc1`: the Inhibition is recorded as 16.7%.

For `COC(=O)CCCCCC[C@@H]1[C@@H](/C=N/NC(=O)c2ccncc2)[C@H](OC(=O)c2ccccc2)C[C@@H]1O`, the Inhibition is given as 26.15%.

Take `O=C(N/N=C/CCCO)c1ccncc1`: the Inhibition turned out to be 10.52%.

Regarding `O=C(N/N=C/[C@@H]1C[C@H](CO)[C@@H]2CCC[C@@H]21)c1ccncc1`, the Inhibition is reported as 23.56%.

For `COC(=O)C[C@H]1[C@H](/C=N\NC(=O)c2ccncc2)[C@@H](O[Si](C)(C)C(C)(C)C)C[C@@H]1Cl`, the Inhibition came to 29.13%.

On to `O=C(N/N=C1/C[C@@H]2[C@@H](C(=O)O)[C@H]1C[C@H]2Cl)c1ccncc1`, for which the Inhibition turned out to be 32.79%.

As to `O=C(NN=CC[C@@H]1[C@@H](/C=C/[C@@H](O)CCc2ccccc2)[C@H](OC(=O)c2ccccc2)C[C@@H]1O)c1ccncc1`, the Inhibition came out at 18.76%.

In the case of `O=C(NN=C[C@H]1[C@H]2CC(O)OC[C@H]2C[C@H]1O)c1ccncc1` (stereo partly drawn), the Inhibition was 15.22%.

Regarding `O=C(N/N=C1/C[C@@H]2[C@H](COC(c3ccccc3)(c3ccccc3)c3ccccc3)C[C@H](COC(c3ccccc3)(c3ccccc3)c3ccccc3)[C@@H]2C1)c1ccncc1`, the Inhibition is on record as -0.42%.
